Test results reported in PubChem BioAssay (EPA / NIEHS).
Values joined by “and” are separate entries in the source; they are usually repeats but may differ in a detail not shown here. Identical values can stand only once. More than one record can exist for a structure, and the calls need not agree. Active and inactive are the calls of the source. Rule for the calls: active = hit-call score of the fitted dose curve at least 0.9, where 1 is the maximum; inactive = score below 0.9.

Columns and labels:
[1] = read-out: Collagen III, COL3A1 (gene 1281); assay: BSK_hDFCGF_CollagenIII: BioMAP Diversity Plus: hDFCGF Assay for Collagen III Biomarker Activity (AID 2283056); conditions: primary human foreskin fibroblasts; actives raise or lower the signal
Procedure, shortened: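 ELISA readout of Collagen III in human dermal (foreskin) fibroblasts, taken 24 h post-treatment. Gain or loss relative to DMSO vehicle fitted in both directions.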

[2] = read-out: Epidermal growth factor receptor (EGFR), EGFR (gene 1956); assay: BSK_hDFCGF_EGFR: BioMAP Diversity Plus: hDFCGF Assay for Epidermal growth factor receptor (EGFR) Biomarker Activity (AID 2283057); conditions: primary human foreskin fibroblasts; actives raise or lower the signal
Procedure, shortened: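 Cell-based multiplexed assay in primary human foreskin fibroblasts. EGFR is read by ELISA 24 h after treatment and compared with DMSO controls.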

[3] = BSK_hDFCGF_Proliferation: Cell Proliferation Assessment in the BioMAP Diversity Plus: hDFCGF Assay (AID 2283059); conditions: primary human foreskin fibroblasts;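 note: curves fitted for both rise and fall of signal versus DMSO baseline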
Procedure, shortened: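 This proliferation readout used SRB total-protein staining of human foreskin fibroblasts […], normalized to DMSO with bidirectional curve fitting.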

[4] = read-out: Macrophage colony-stimulating factor (MCSF), CSF1 (gene 1435); assay: BSK_hDFCGF_MCSF: BioMAP Diversity Plus: hDFCGF Assay for Macrophage colony-stimulating factor (MCSF) Biomarker Activity (AID 2283060); conditions: primary human foreskin fibroblasts; actives raise or lower the signal
Procedure, shortened: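 M-CSF levels read by ELISA at 24 h post-dosing in human skin fibroblasts. Parallel cultures stained with SRB assessed cytotoxicity at the same time point; response fitted in both directions against the DMSO baseline.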

[5] = BSK_hDFCGF_SRB: Viability Assessment in the BioMAP Diversity Plus: hDFCGF Assay (AID 2283061); conditions: primary human foreskin fibroblasts;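 note: cells exposed to compound for 24 h before the read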
Procedure, shortened: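 Viability was read as total protein: after 10% TCA fixation, wells were stained with 0.1% sulforhodamine B and read at 560 nm. Primary human foreskin fibroblasts were dosed for 24 h, with bidirectional fitting versus DMSO.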

[6] = read-out: TIMP metallopeptidase inhibitor 1 (TIMP1), TIMP1 (gene 7076); assay: BSK_hDFCGF_TIMP1: BioMAP Diversity Plus: hDFCGF Assay for TIMP metallopeptidase inhibitor 1 (TIMP1) Biomarker Activity (AID 2283062); conditions: primary human foreskin fibroblasts; actives raise or lower the signal
Procedure, shortened: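 TIMP-1 measured by ELISA 24 h after chemical dosing of primary human skin fibroblasts, with gain or loss fitted relative to DMSO. Parallel SRB staining (560 nm) monitored overt cytotoxicity.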

[7] = read-out: Monokine induced gamma interferon (MIG), CXCL9 (gene 4283); assay: BSK_hDFCGF_MIG: BioMAP Diversity Plus: hDFCGF Assay for Monokine induced gamma interferon (MIG) Biomarker Activity (AID 2283063); conditions: primary human foreskin fibroblasts; actives raise or lower the signal
Procedure, shortened: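 Human primary foreskin fibroblasts in the hDFCGF system, exposed to test chemical for 24 h; MIG measured by ELISA. Bidirectional curve fitting against DMSO negative control as activity baseline.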

[8] = read-out: Matrix Metallopeptidase 1 (MMP1), MMP1 (gene 4312); assay: BSK_hDFCGF_MMP1: BioMAP Diversity Plus: hDFCGF Assay for Matrix Metallopeptidase 1 (MMP1) Biomarker Activity (AID 2283064); conditions: primary human foreskin fibroblasts; actives raise or lower the signal
Procedure, shortened: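 ELISA read-out of MMP1 from human foreskin fibroblasts (primary skin cells), 24 h post-dose. Gain or loss of signal was fitted bidirectionally versus DMSO negative control; cytotoxicity was checked by SRB in parallel cultures.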

[9] = read-out: Vascular cell adhesion molecule 1 (VCAM1), VCAM1 (gene 7412); assay: BSK_hDFCGF_VCAM1: BioMAP Diversity Plus: hDFCGF Assay for Vascular cell adhesion molecule 1 (VCAM1) Biomarker Activity (AID 2283065); conditions: primary human foreskin fibroblasts; actives raise or lower the signal;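 for AC50: VCAM-1 protein level quantified by ELISA after 24 h chemical exposure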
Procedure, shortened: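 ELISA readout of VCAM-1 on human dermal fibroblast primary cultures, 24 h after chemical exposure. Gain or loss of signal fitted in both directions against DMSO baseline.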

[10] = read-out: Plasminogen activator inhibitor-1 (PAI1), SERPINE1 (gene 5054); assay: BSK_hDFCGF_PAI1: BioMAP Diversity Plus: hDFCGF Assay for Plasminogen activator inhibitor-1 (PAI1) Biomarker Activity (AID 2283066); conditions: primary human foreskin fibroblasts; actives raise or lower the signal
Procedure, shortened: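 Human skin fibroblast cultures receive chemical for 24 h before PAI-1 is measured by ELISA; signal changes are fitted bidirectionally against DMSO-treated wells.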

[11] = read-out: Intercellular Adhesion Molecule 1 (ICAM1), ICAM1 (gene 3383); assay: BSK_KF3CT_ICAM1: BioMAP Diversity Plus: KF3CT Assay for Intercellular Adhesion Molecule 1 (ICAM1) Biomarker Activity (AID 2283067); conditions: primary human keratinocytes with fibroblasts; actives raise or lower the signal
Procedure, shortened: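 Cell-surface ICAM-1 was measured by ELISA 24 h after dosing primary human skin keratinocytes co-cultured with fibroblasts. Parallel SRB staining tracked overt cytotoxicity. Gain or loss of signal was fitted relative to DMSO.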

[12] = read-out: Interferon-gamma inducible Protein 10 (IP10), CXCL10 (gene 3627); assay: BSK_KF3CT_IP10: BioMAP Diversity Plus: KF3CT Assay for Interferon-gamma inducible Protein 10 (IP10) Biomarker Activity (AID 2283068); conditions: primary human keratinocytes with fibroblasts; actives raise or lower the signal
Procedure, shortened: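 Signal is secreted/surface IP-10 by ELISA in a human primary skin co-culture of keratinocytes and foreskin fibroblasts, taken 24 h post-dosing; DMSO served as negative control.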

[13] = BSK_KF3CT_SRB: Viability Assessment in the BioMAP Diversity Plus: KF3CT Assay (AID 2283069); conditions: primary human keratinocytes with fibroblasts;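 note: total protein by sulforhodamine B staining as a cytotoxicity measure; read 24 h after compound addition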
Procedure, shortened: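 SRB read-out at 560 nm (0.1% stain, TCA-fixed cells) gauges overt cytotoxicity in a human skin keratinocyte–fibroblast co-culture 24 h post-dosing. Signal change was fitted bidirectionally relative to DMSO control.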

[14] = read-out: Interleukin-1 alpha (IL1a), IL1A (gene 3552); assay: BSK_KF3CT_IL1a: BioMAP Diversity Plus: KF3CT Assay for Interleukin-1 alpha (IL1a) Biomarker Activity (AID 2283070); conditions: primary human keratinocytes with fibroblasts; actives raise or lower the signal
Procedure, shortened: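 Primary skin co-culture (keratinocytes, foreskin fibroblasts), 24 h exposure; ELISA for IL-1a; bidirectional curve fit vs DMSO.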

[15] = read-out: TIMP metallopeptidase inhibitor 2 (TIMP2), TIMP2 (gene 7077); assay: BSK_KF3CT_TIMP2: BioMAP Diversity Plus: KF3CT Assay for TIMP metallopeptidase inhibitor 2 (TIMP2) Biomarker Activity (AID 2283071); conditions: primary human keratinocytes with fibroblasts; actives raise or lower the signal
Procedure, shortened: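 Measurements come from ELISA detection of TIMP-2 at 24 hours in a dosed human keratinocyte and foreskin fibroblast co-culture. DMSO serves as negative control and baseline.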

[16] = read-out: Transforming growth factor beta 1 (TGFb1), TGFB1 (gene 7040); assay: BSK_KF3CT_TGFb1: BioMAP Diversity Plus: KF3CT Assay for Transforming growth factor beta 1 (TGFb1) Biomarker Activity (AID 2283072); conditions: primary human keratinocytes with fibroblasts; actives raise or lower the signal
Procedure, shortened: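 TGF-b1 ELISA on a 24 h dosed co-culture of human keratinocytes and foreskin fibroblasts; cytotoxicity tracked in parallel cultures by SRB staining.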

[17] = read-out: Matrix Metallopeptidase 9 (MMP9), MMP9 (gene 4318); assay: BSK_KF3CT_MMP9: BioMAP Diversity Plus: KF3CT Assay for Matrix Metallopeptidase 9 (MMP9) Biomarker Activity (AID 2283074); conditions: primary human keratinocytes with fibroblasts; actives raise or lower the signal;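 for AC50: MMP9 protein level quantified by ELISA in the co-culture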
Procedure, shortened: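 ELISA read-out of MMP-9 at 24 h post-dosing in a co-culture of human skin keratinocytes and foreskin fibroblasts. Gain or loss of signal was fitted in both directions against DMSO.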

CD40, CD40 (gene 958) = assay: BSK_LPS_CD40: BioMAP Diversity Plus: LPS Assay for CD40 Biomarker Activity (AID 2283076); conditions: primary human HUVEC with PBMC; actives raise or lower the signal
Procedure, shortened: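 In the LPS system of human endothelial cells with peripheral blood mononuclear cells, CD40 levels were read by ELISA 24 h post-treatment. Signal changes in either direction were fitted against the DMSO baseline, with parallel SRB protein staining.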

[18] = read-out: E-selectin (Homo sapiens) (UniProt P16581); assay: BSK_LPS_Eselectin: BioMAP Diversity Plus: LPS Assay for Eselectin Biomarker Activity (AID 2283077); conditions: primary human HUVEC with PBMC; actives raise or lower the signal
Procedure, shortened: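 E-selectin ELISA on LPS-stimulated endothelial cell/PBMC co-cultures, read 24 h post-treatment; gains and losses fitted against DMSO. Parallel SRB staining (0.1% SRB after 10% TCA fixation, 560 nm) flags overt cytotoxicity.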

[19] = read-out: Interleukin-8 (IL8), CXCL8 (gene 3576); assay: BSK_LPS_IL8: BioMAP Diversity Plus: LPS Assay for Interleukin-8 (IL8) Biomarker Activity (AID 2283078); conditions: primary human HUVEC with PBMC; actives raise or lower the signal
Procedure, shortened: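 ELISA read-out of IL-8 after 24 h chemical treatment of LPS-activated endothelial/PBMC human primary co-cultures. Changes either up or down relative to DMSO; overt cytotoxicity checked by sulforhodamine B staining in parallel wells.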

Measured: AC50

E-selectin (Homo sapiens), sequence (P16581 whole entry, looked up): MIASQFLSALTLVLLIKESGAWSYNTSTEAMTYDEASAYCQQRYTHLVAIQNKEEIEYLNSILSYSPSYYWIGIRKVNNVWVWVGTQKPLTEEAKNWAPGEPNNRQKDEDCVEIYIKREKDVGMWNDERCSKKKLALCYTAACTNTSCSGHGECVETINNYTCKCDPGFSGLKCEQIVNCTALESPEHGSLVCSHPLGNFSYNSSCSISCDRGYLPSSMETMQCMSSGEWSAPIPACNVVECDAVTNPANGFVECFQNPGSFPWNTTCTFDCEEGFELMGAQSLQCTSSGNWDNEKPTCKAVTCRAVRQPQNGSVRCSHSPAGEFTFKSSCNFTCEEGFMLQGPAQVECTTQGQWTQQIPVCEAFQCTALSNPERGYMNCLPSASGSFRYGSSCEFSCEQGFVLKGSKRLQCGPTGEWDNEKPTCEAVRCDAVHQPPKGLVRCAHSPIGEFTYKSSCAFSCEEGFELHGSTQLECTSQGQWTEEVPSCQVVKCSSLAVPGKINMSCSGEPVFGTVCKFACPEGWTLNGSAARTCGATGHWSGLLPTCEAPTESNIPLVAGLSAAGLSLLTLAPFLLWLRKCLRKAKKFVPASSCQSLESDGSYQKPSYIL

O=c1c2ccccc2oc2ccccc12
inactive: all assays above

Nc1ccc(N)c(Cl)c1
active: [1] 28.4 µM | [2] 21.4 µM | [3] 9.65 µM | [4] 14.9 µM and 16.5 µM | [5] 32.3 µM and 32.1 µM | [6] 34.2 µM | [7] 17.2 µM and 17.5 µM | [8] 34.5 µM and 33 µM | [9] 13 µM and 17.1 µM | [10] 26.4 µM and 31.4 µM | [14] 8.84 µM and 11.4 µM | [17] 20 µM and 18.3 µM | CD40, CD40 (gene 958) 3.22 µM and 2.55 µM | [18] 13.9 µM | [19] 7.92 µM
inactive: [1] | [2] | [6] | [11] | [12] | [13] | [15] | [18] | [19]

CO[Si](OC)(OC)c1ccccc1
not listed: [16]
inactive: all other assays above

CC1OC1C1CCC2(C)OC2C1 (stereo not drawn)
active: [1] 11.4 µM
inactive: all other assays above
